# In the supplement of paper PMC12494721:
# Counter-ions that a name gives are not always drawn.
# Columns and labels:
# Settings in all cases: incubation time: 27 h, anaerobic, 37 °C;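 for the amine columns active = adjusted P below 0.05 in both replicates with a change the same way and a mean fold change under 0.8 or over 1.25; inactive = the rest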
# [1] = test system: Clostridium sporogenes DSM 1664; assay: growth (OD595) fold change vs plate DMSO controls (fold change (ratio)); higher = more growth
# Method in brief: (§1)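 Growth is calculated as fold change against the median of the DMSO control wells on each plate. Readings at 595 nm from anaerobic mGAM cultures (96-well, 27 h, 37 °C) were blank-subtracted, background-corrected with 20 µM compound solutions in water, and converted to OD by a calibration factor of 5. Fold changes above 1.5 were recorded as NA, and results are means of 2 biological replicates.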
# Escherichia coli IAI1 [2] = assay: as above
# Method in brief: as §1
# [3] = test system: Klebsiella aerogenes DSM 30053; assay: as above
# Method in brief: as §1
# [4] = test system: Ruminococcus gnavus DSM 108212; assay: as above
# Method in brief: as §1
# [5] = test system: Klebsiella aerogenes DSM 30053; assay: fold change of Histamine concentration vs plate DMSO controls (fold change (ratio)); higher = more amine produced, active = hit call of the paper (significant change in both replicates, either direction)
# Method in brief: (§2)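 Each value is the fold change relative to DMSO-only wells on the same plate. Four gut bacterial strains were grown anaerobically in mGAM at 37 °C for 27 h in 80 µL wells, starting at OD 0.1 before a 1:1 dilution, with compounds at 20 µM final (sweeteners 50 µM). Whole cultures were extracted with cold acetonitrile/methanol containing 0.1% formic acid, centrifuged, and amines were quantified by LC–triple-quadrupole MS (dynamic MRM) against external calibration curves with within-batch drift correction. Values are means of 2 biological replicates.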
# [6] = test system: Clostridium sporogenes DSM 1664; assay: fold change of Tryptamine concentration vs plate DMSO controls (fold change (ratio)); higher = more amine produced, active = hit call of the paper (significant change in both replicates, either direction)
# Method in brief: as §2
# [7] = test system: Ruminococcus gnavus DSM 108212; assay: as above
# Method in brief: as §2
# Escherichia coli IAI1 [8] = assay: fold change of Putrescine concentration vs plate DMSO controls (fold change (ratio)); higher = more amine produced, active = hit call of the paper (significant change in both replicates, either direction)
# Method in brief: as §2
# [9] = test system: Klebsiella aerogenes DSM 30053; assay: as above
# Method in brief: as §2
# Escherichia coli IAI1 [10] = assay: fold change of Cadaverine concentration vs plate DMSO controls (fold change (ratio)); higher = more amine produced, active = hit call of the paper (significant change in both replicates, either direction)
# Method in brief: as §2
# [11] = test system: Klebsiella aerogenes DSM 30053; assay: as above
# Method in brief: as §2
# [12] = test system: Ruminococcus gnavus DSM 108212; assay: fold change of 2-Phenylethylamine concentration vs plate DMSO controls (fold change (ratio)); higher = more amine produced, active = hit call of the paper (significant change in both replicates, either direction)
# Method in brief: as §2
SMILES,growth [1],growth (Escherichia coli IAI1 [2]),growth [3],growth [4],fold change of Histamine concentration [5],fold change of Tryptamine concentration [6],fold change of Tryptamine concentration [7],fold change of Putrescine concentration (Escherichia coli IAI1 [8]),fold change of Putrescine concentration [9],fold change of Cadaverine concentration (Escherichia coli IAI1 [10]),fold change of Cadaverine concentration [11],fold change of 2-Phenylethylamine concentration [12]
CCC1(c2ccccc2)NC(=O)N(C)C1=O (centres undefined) [Mephenytoin] (20 µM),0.908,1.05,1.11,1.14,0.905 (inactive),1.09 (inactive),1.02 (inactive),1.06 (inactive),1.02 (inactive),1.01 (inactive),1.02 (inactive),1.03 (inactive)
Cc1c(Cl)cccc1Nc1ncccc1C(=O)O [Clonixin lysinate] (20 µM),1.13,1.07,1.02,1.43,1.01 (inactive),0.959 (inactive),1.01 (inactive),1.1 (inactive),1.03 (inactive),0.96 (inactive),1.04 (inactive),1.01 (inactive)
Cc1ccc(S(=O)(=O)NC(=O)NN2CC3CCCC3C2)cc1 (centres undefined) [Gliclazide] (20 µM),1.15,1.06,0.986,0.999,1.04 (inactive),1.06 (inactive),1.12 (inactive),0.995 (inactive),1 (inactive),0.883 (inactive),1 (inactive),1.12 (inactive)
Cc1c(O)c(=O)ccn1C [Deferiprone] (20 µM),1,0.999,1.04,1.06,1.03 (inactive),1.05 (inactive),1.02 (inactive),1 (inactive),1.01 (inactive),1.03 (inactive),0.999 (inactive),1 (inactive)
CC(CN(C)C)CN1c2ccccc2Sc2ccccc21 (centres undefined) [Trimeprazine tartrate] (20 µM),1.23,1.01,1.07,0.937,0.989 (inactive),1.08 (inactive),0.804 (inactive),0.885 (inactive),1 (inactive),1.02 (inactive),1.01 (inactive),0.818 (inactive)
Cc1cc2nc3ccc(=[N+](C)C)cc-3sc2cc1N [Tolonium chloride] (20 µM),0.823,0.559,0.55,0.0958,0.959 (inactive),1 (inactive),0.972 (inactive),0.979 (inactive),1 (inactive),1.05 (inactive),0.984 (inactive),0.959 (inactive)
CC(C)(CO)[C@@H](O)C(=O)NCCCC(=O)O [Hopantenate calcium] (20 µM),1.07,0.997,0.983,1.05,1.03 (inactive),1.02 (inactive),1.04 (inactive),1.01 (inactive),0.995 (inactive),1.03 (inactive),0.988 (inactive),1.03 (inactive)
Nc1nc(F)nc2c1ncn2[C@@H]1O[C@H](CO)[C@@H](O)[C@@H]1O [Fludarabine] (20 µM),0.775,0.524,0.982,0.936,0.976 (inactive),1.04 (inactive),0.796 (active),0.546 (inactive),0.965 (inactive),0.91 (inactive),1.02 (inactive),0.838 (inactive)
N#Cc1cc(NC(=O)C(=O)O)c(Cl)c(NC(=O)C(=O)O)c1 [Lodoxamide] (20 µM),1.02,1.15,1.01,1.12,0.985 (inactive),1.05 (inactive),0.986 (inactive),1.17 (inactive),1.01 (inactive),0.977 (inactive),0.997 (inactive),0.934 (inactive)
O=c1cc(-c2ccc(O)c(O)c2)oc2cc(O)cc(O)c12 [Luteolin] (20 µM),0.877,0.977,0.977,1.11,0.969 (inactive),0.776 (inactive),0.985 (inactive),1.07 (inactive),0.991 (inactive),1.03 (inactive),1.02 (inactive),1.08 (inactive)
COc1ncnc(NS(=O)(=O)c2ccc(N)cc2)c1OC [Sulfadoxine] (20 µM),1,1.01,1.04,1.19,1.02 (inactive),0.997 (inactive),0.985 (inactive),1.01 (inactive),0.997 (inactive),1 (inactive),1.01 (inactive),0.968 (inactive)
COc1cc2c(cc1OC)C(=O)C(CC1CCN(Cc3ccccc3)CC1)C2 (centres undefined) [Donepezil hydrochloride] (20 µM),1.2,1.23,1.02,0.917,1.53 (inactive),0.947 (inactive),1.03 (inactive),1.24 (inactive),2.04 (inactive),0.981 (inactive),1.21 (inactive),1.08 (inactive)
